# According to PubChem BioAssay (EPA / NIEHS):
# Records with an inconclusive call do not appear. Activity calls are given as the source filed them. Rule for the calls, unless noted: active = hit-call score of the fitted dose curve at least 0.9, where 1 is the maximum; inconclusive = response in the unintended direction; inactive = score below 0.9.
# Legend:
# [1] = target: Glutamate receptor ionotropic, kainate 1 (Rattus norvegicus) (UniProt P22756); experiment: NVS_IC_rKAR: NovaScreen (NVS) Ion Channel Assay for rat Kainic Acid Receptors (KAR) (AID 2283334; active = hit-call score of the fitted dose curve at least 0.9, where 1 is the maximum; inactive = score below 0.9)
# Outline: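 Rat forebrain membrane preparation incubated 1 h with radioligand and test chemical; bound signal read by filtration and scintillation. Single-concentration screen at 25 uM, then concentration series to 50 uM maximum.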
# [2] = target: bovine Estrogen Receptor (ER), ESR1 (gene 407238) (UniProt P49884); experiment: NVS_NR_bER: NovaScreen (NVS) Nuclear Receptor Binding Assay for bovine Estrogen Receptor (ER) (AID 2283345);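 note: actives lower the bound radioligand count which means they displace the ER ligand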
# Outline: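 Scintillation counting of displaced radioligand gave the readout; bovine uterine membrane extract supplied the receptor. Measured 18 h post-dose, normalized to DMSO baseline. Single 25 uM duplicate screen preceded concentration-response follow-up.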
# [3] = target: Estrogen receptor (Homo sapiens) (UniProt P03372); experiment: OT_ER_ERaERa_1440: Odyssey Thera (OT) 24-hour HEK293T Protein-Complementation Assay for Estrogen Receptor-alpha/-alpha Homodimer (AID 2283349);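 note: hits raise fluorescence above DMSO for agonists and antagonists alike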
# Outline: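 HEK293T, stable ERα LBD (aa 310-547) homodimer PCA; 24 h compound exposure; mean fluorescence intensity (nuclear for agonists, nuclear plus cytoplasmic for antagonists) vs vehicle; positive fitting direction, DMSO baseline.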
# [4] = target: Estrogen receptor (Homo sapiens) (UniProt P03372); experiment: OT_ER_ERaERa_0480: Odyssey Thera (OT) 8-hour HEK293T Protein-Complementation Assay for Estrogen Receptor-alpha/-alpha Homodimer (AID 2283351);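 note: rise in fluorescence from reassembled reporter fragments on ERα LBD homodimer in nucleus or whole cell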
# Outline: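 Measures ERα LBD (aa 310-547) homodimer complementation in stably transfected HEK293T at 8 h post-dose, with fluorescence intensity quantified on a laser scanning cytometer relative to DMSO controls.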
# [5] = target: Estrogen receptor (Homo sapiens) + Estrogen receptor beta (Homo sapiens) (UniProt P03372+Q92731); experiment: OT_ER_ERaERb_0480: Odyssey Thera (OT) 8-hour HEK293T Protein-Complementation Assay for Estrogen Receptor-alpha/-beta Heterodimer (AID 2283352)
# Outline: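 HEK293T protein-fragment complementation assay of ER-alpha/ER-beta LBD heterodimerisation, read 8 h after dosing. Mean nuclear/cytoplasmic fluorescence intensity measured by laser scanning cytometry; gain of signal fitted relative to DMSO.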
# [6] = NVS_IC_rCaBTZCHL: NovaScreen (NVS) Ion Channel Assay for Calcium Channel, Type L, Benzothiazepine Site (CaBTZCHL) (AID 2283337)
# Outline: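 Benzothiazepine-site binding was assessed in a tissue-derived, cell-free rat cortical membrane system. After 1.5 h exposure, radioactivity retained on filters was quantified by scintillation; positive and negative controls accompanied every plate.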
# [7] = test system: guinea pig Histamine Receptor (H2), gene 100729734; experiment: NVS_GPCR_gH2: NovaScreen (NVS) G Protein-Coupled Receptor Assay for guinea pig Histamine Receptor (H2) (AID 2283342)
# Outline: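 Guinea pig striatal membrane preparation with specific radioligand; bound counts measured by filtration and scintillation 1 h post-dosing, DMSO as baseline. Chemicals passing a 25 uM duplicate screen were titrated to a 50 uM maximum.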
# [8] = target: human Constitutive Androstane Receptor (CAR), NR1I3 (gene 9970) (UniProt Q14994); experiment: NVS_NR_hCAR_Antagonist: NovaScreen (NVS) Nuclear Receptor Binding Assay for human Constitutive Androstane Receptor Antagonism (CAR) (AID 2283344)
# Outline: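 Single 25 uM duplicate primary screen, with concentration-series follow-up on actives. Cell-free binding format run in antagonist mode, TR-FRET signal taken 1 h post-dose; activity is signal loss relative to DMSO.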
# [9] = target: Voltage-gated inwardly rectifying potassium channel KCNH2 (Homo sapiens) (UniProt Q12809); experiment: NVS_IC_hKhERGCh: NovaScreen (NVS) Ion Channel Assay for human Potassium Channel ERG (KhERGCh) (AID 2283333)
# Outline: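 Membranes from CHO cells expressing human ERG; displacement of radioligand measured by filtration and scintillation after 0.75 h. Single-concentration duplicate screen at 25 uM, then concentration-response for actives; DMSO baseline.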
# [10] = target: human Peripheral-type Benzodiazepine Receptor (PBR), TSPO (gene 706) (UniProt P30536); experiment: NVS_MP_hPBR: NovaScreen (NVS) Membrane Protein Assay for human Peripheral-type Benzodiazepine Receptor (PBR) (AID 2283331);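 note: hits reduce radioligand binding relative to DMSO baseline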
# Outline: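 Cell-free binding to human colonic membrane preparations measured by filter-based scintillation counting after 1 h. Compounds first run at 25 uM in duplicate, then concentration series for actives; signal loss against DMSO baseline.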
# [11] = target: rat Peripheral-type Benzodiazepine Receptor (PBR), Tspo (gene 24230) (UniProt P16257); experiment: NVS_MP_rPBR: NovaScreen (NVS) Membrane Protein Assay for rat Peripheral-type Benzodiazepine Receptor (PBR) (AID 2283335)
# Outline: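 Single-concentration duplicate screening at 25 uM preceded concentration-series retesting of actives. Binding of a specific radioligand to rat kidney membrane PBR was read by filtration radiodetection after 1 h, with plate-wise positive and negative controls.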
# [12] = target: bovine Gamma-Aminobutyric Acid Type A Receptor Agonist (GABAR Agonist), GABRA1 (gene 780973) (UniProt P08219); experiment: NVS_LGIC_bGABAR_Agonist: NovaScreen (NVS) Ligand-Gated Ion Channel Assay for bovine Gamma-Aminobutyric Acid Type A Receptor Agonist (GABAR Agonist) (AID 2283338)
# Outline: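 Radioligand binding to bovine cerebellar membranes in agonist format, read by filter-based scintillation counting after 1 h. Primary screen in duplicate at 25 uM, with actives followed in concentration series. Gain of signal versus DMSO.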
# [13] = target: Androgen Receptor/SRC-1 Co-activator, AR (gene 367) (UniProt P10275); experiment: OT_AR_ARSRC1_0480: Odyssey Thera (OT) 8-hour HEK293T Protein-Complementation Assay for Androgen Receptor/SRC-1 Co-activator (AID 2283354);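 note: hits raise the complementation signal above DMSO so AC50 marks enhancers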
# Outline: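 Reconstituted split-Venus YFP signal from AR–SRC-1 interaction, read by imaging 8 h post-dose in stable HEK293T lines. The 488 nm nucleus-to-cytoplasm ratio (≥400 cells/image) was fitted upward against DMSO.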
# [14] = target: rat Glutamate, MK-801 Agonist Site (GluNMDA_MK801), Grin1 (gene 24408) (UniProt P35439); experiment: NVS_LGIC_rGluNMDA_MK801_Agonist: NovaScreen (NVS) Ligand-Gated Ion Channel Assay for rat Glutamate, MK-801 Agonist Site (GluNMDA_MK801) (AID 2283340)
# Outline: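 Rat forebrain membrane preparation; MK-801-site radioligand binding read by filtration and scintillation after 1.5 h. Single-point 25 uM duplicate screen, followed by singleton concentration series to 50 uM max; DMSO baseline.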
# NCBI gene 100848466 = experiment: NVS_NR_bPR: NovaScreen (NVS) Nuclear Receptor Binding Assay for bovine Progextron Receptor (PR) (AID 2283343);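 note: actives lower bound radioligand signal below DMSO meaning displacement of the label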
# Outline: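 Competitive radioligand binding with membranes from bovine uterus, scintillation read-out at 18 h post-dose. Compounds first tested in duplicate at 25 uM, then actives in concentration series; loss-of-signal relative to DMSO.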
# [15] = target: Small conductance calcium-activated potassium channel protein 1 (Rattus norvegicus) (UniProt P70606); experiment: NVS_IC_rKCaCh: NovaScreen (NVS) Ion Channel Assay for rat Potassium Channel, Ca2+ Act., VI (KCaCh) (AID 2283336)
# Outline: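 Filter-based scintillation counting of radioligand bound to rat forebrain membrane preparations, measured 1 h after compound addition. Primary screen used 25 uM in duplicate, with concentration-response follow-up; signal decrease relative to DMSO marks activity.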
# [16] = target: human Androgen Receptor (AR), AR (gene 367) (UniProt P10275); experiment: NVS_NR_hAR: NovaScreen (NVS) Nuclear Receptor Binding Assay for human Androgen Receptor (AR) (AID 2283332)
# Outline: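 Radioligand competitive binding, scintillation read-out, in cell-free extract from LnCAP, measured 20 h after dosing. Screened first in duplicate at 25 uM, then concentration series for actives; activity fitted against DMSO.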
# [17] = target: rat Thyrotropin Releasing Hormone Receptor (TRH), Trhr (gene 25570) (UniProt Q01717); experiment: NVS_GPCR_rTRH: NovaScreen (NVS) G Protein-Coupled Receptor Assay for rat Thyrotropin Releasing Hormone Receptor (TRH) (AID 2283329);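 note: hit means lower bound tracer signal versus DMSO baseline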
# Outline: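 Rat forebrain membrane prep, radioligand displacement, filter scintillation readout at 4 h. Single conc 25 uM, duplicate; actives retested as concentration series. DMSO = negative control/baseline.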
# [18] = target: Bile acid receptor (Homo sapiens) (UniProt Q96RI1); experiment: NVS_NR_hFXR_Antagonist: NovaScreen (NVS) Nuclear Receptor Binding Assay for human Farnesoid X Receptor Antagonism (FXR) (AID 2283350)
# Outline: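 Antagonist-format time-resolved FRET binding assay with extracted human receptor protein, read 1 hour after compound addition. Compounds first screened at 25 uM in duplicate, then actives tested in concentration series, with loss of signal relative to DMSO.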
# Chain of rat Peripheral-type Benzodiazepine Receptor (PBR), Tspo (gene 24230) (P16257 whole entry, looked up): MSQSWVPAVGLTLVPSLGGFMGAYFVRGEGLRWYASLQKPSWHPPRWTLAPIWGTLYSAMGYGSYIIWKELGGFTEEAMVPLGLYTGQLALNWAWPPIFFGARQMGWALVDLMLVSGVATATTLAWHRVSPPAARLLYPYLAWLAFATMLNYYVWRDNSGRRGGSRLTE
# Chain of bovine Estrogen Receptor (ER), ESR1 (gene 407238) (P49884 whole entry, looked up): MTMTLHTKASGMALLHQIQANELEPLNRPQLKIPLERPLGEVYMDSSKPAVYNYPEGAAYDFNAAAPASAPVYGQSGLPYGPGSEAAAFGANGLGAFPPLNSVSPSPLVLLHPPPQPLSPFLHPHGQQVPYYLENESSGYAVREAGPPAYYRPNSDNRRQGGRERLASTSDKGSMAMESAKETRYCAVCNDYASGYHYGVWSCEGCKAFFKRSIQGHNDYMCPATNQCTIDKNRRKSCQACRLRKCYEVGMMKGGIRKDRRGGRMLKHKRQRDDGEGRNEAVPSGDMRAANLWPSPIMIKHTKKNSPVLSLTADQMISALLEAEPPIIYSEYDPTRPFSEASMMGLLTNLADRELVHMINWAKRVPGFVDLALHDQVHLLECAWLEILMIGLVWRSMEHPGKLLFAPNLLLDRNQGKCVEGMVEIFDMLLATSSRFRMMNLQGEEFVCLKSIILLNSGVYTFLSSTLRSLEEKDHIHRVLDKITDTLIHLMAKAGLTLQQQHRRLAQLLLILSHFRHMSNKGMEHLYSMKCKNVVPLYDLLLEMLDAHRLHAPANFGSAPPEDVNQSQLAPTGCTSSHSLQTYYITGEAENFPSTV
# Chain of human Constitutive Androstane Receptor (CAR), NR1I3 (gene 9970) (Q14994 whole entry, looked up): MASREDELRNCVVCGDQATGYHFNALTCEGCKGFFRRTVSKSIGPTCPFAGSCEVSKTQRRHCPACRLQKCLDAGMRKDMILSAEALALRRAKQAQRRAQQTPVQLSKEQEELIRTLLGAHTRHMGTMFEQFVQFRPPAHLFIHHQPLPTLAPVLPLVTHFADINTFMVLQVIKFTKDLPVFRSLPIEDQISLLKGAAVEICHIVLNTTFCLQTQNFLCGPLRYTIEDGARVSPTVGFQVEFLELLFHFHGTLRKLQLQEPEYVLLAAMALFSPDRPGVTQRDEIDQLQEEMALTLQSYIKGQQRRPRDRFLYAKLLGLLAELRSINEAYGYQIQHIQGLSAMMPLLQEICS
# Chain of Androgen Receptor/SRC-1 Co-activator, AR (gene 367) (P10275 whole entry, looked up): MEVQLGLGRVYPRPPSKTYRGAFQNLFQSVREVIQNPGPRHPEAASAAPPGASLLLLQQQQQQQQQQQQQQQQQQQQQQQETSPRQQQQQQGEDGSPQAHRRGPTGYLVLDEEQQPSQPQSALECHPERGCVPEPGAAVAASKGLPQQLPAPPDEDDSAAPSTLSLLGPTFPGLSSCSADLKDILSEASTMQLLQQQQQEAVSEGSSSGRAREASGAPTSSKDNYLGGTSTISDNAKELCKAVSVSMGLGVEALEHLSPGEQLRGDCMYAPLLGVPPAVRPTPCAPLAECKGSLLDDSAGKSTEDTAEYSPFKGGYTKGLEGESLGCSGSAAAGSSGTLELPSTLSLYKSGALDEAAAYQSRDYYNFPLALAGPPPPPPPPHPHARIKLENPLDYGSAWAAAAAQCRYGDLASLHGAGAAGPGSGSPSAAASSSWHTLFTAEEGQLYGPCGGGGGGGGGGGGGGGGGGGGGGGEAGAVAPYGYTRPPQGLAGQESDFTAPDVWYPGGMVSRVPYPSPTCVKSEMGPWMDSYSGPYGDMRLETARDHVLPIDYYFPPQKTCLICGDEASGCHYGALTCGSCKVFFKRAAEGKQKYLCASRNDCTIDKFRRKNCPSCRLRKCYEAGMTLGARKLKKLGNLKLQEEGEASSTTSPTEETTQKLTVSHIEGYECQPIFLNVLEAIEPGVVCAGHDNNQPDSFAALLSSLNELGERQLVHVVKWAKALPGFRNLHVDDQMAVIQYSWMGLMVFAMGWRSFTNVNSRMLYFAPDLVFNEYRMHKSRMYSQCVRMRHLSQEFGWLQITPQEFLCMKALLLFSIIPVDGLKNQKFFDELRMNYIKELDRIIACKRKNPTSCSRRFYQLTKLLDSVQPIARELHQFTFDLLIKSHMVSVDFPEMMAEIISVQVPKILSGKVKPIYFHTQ
# Chain of human Peripheral-type Benzodiazepine Receptor (PBR), TSPO (gene 706) (P30536 whole entry, looked up): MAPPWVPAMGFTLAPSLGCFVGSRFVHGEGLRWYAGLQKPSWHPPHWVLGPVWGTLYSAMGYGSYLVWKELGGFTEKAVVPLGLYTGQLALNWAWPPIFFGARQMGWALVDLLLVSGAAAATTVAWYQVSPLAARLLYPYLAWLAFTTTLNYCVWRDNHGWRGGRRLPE
# Chain of Glutamate receptor ionotropic, kainate 1 (Rattus norvegicus) (P22756 whole entry, looked up): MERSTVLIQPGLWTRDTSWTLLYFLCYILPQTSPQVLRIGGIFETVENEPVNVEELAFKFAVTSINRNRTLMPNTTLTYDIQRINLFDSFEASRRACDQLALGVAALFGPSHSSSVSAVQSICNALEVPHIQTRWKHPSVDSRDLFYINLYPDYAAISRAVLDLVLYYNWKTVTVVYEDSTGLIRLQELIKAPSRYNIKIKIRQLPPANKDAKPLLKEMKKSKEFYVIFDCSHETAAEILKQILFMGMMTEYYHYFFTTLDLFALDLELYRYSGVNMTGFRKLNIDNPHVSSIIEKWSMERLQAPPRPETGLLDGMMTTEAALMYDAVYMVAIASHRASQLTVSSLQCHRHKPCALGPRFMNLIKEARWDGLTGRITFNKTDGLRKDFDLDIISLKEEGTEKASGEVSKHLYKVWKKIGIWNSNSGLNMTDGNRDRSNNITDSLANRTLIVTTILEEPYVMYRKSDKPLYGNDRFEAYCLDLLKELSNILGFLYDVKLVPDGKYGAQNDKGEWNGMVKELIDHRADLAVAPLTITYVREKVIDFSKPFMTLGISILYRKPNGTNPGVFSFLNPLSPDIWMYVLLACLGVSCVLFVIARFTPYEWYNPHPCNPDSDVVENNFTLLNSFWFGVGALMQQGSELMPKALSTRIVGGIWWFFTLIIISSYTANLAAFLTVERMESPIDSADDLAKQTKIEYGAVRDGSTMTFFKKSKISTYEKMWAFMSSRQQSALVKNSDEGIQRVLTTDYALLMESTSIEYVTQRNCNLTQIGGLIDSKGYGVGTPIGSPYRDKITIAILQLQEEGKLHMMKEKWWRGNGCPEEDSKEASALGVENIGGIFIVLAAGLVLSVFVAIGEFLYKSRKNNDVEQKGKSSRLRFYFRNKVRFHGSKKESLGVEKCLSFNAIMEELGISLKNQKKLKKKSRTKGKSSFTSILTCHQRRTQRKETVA
# Chain of Estrogen receptor (Homo sapiens) + Estrogen receptor beta (Homo sapiens) (P03372 whole entry, looked up, the tested form may be a part): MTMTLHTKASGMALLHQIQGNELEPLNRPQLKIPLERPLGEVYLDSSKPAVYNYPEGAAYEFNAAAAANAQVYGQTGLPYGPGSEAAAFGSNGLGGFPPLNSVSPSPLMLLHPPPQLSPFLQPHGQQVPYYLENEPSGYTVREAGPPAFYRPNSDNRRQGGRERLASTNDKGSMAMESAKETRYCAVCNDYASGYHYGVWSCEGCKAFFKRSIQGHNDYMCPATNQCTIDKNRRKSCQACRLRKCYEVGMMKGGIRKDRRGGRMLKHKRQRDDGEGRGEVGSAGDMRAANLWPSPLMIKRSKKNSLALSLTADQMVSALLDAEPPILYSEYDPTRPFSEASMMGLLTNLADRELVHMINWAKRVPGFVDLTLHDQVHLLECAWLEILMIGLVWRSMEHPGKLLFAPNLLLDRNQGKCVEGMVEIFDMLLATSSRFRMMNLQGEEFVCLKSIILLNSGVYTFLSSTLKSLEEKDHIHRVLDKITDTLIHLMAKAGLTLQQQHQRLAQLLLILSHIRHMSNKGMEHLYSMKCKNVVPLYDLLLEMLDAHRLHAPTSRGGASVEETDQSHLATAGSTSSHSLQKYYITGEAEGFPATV
# Chain of Estrogen receptor (Homo sapiens) + Estrogen receptor beta (Homo sapiens) (Q92731 whole entry, looked up, the tested form may be a part): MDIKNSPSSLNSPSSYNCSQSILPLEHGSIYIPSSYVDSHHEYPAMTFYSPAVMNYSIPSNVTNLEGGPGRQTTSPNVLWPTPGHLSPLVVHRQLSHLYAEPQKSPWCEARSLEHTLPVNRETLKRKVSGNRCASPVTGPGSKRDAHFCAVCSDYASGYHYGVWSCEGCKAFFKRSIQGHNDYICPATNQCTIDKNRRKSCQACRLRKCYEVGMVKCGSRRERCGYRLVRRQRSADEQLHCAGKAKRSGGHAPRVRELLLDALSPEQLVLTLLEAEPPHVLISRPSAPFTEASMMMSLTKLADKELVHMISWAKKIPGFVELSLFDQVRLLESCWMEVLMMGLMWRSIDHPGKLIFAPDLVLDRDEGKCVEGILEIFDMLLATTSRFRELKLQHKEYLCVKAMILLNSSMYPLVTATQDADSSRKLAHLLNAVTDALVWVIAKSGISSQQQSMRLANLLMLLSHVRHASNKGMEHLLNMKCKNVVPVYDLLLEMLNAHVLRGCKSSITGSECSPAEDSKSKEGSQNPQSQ
# Chain of Estrogen receptor (Homo sapiens) (P03372 whole entry, looked up, the tested form may be a part): as the sequence (P03372 whole entry, looked up, the tested form may be a part) above
smiles,measurement,setting,value
CCCCCCCC=O,outcome,[1],inactive
same,outcome,[2],inactive
same,outcome,[3],inactive
same,outcome,[4],inactive
same,outcome,[5],inactive
CCc1c(C(=O)NN2CCCCC2)nn(-c2ccc(Cl)cc2Cl)c1-c1ccc(Br)cc1,outcome,[6],inactive
same,outcome,[7],inactive
same,outcome,[8],inactive
same,outcome,[2],inactive
same,outcome,[3],inactive
same,outcome,[4],inactive
same,outcome,[5],inactive
CN1CCN(Cc2cc(-c3ccc4[nH]c(=O)oc4c3)co2)[C@@H](c2ccc(F)cc2)C1,outcome,[9],inactive
same,AC50,[6],5.34 µM (active)
same,AC50,[7],0.445 µM (active)
same,outcome,[2],inactive
Cc1ccc(C(C)C)c(O)c1,AC50,[10],18.3 µM (active)
same,outcome,[11],inactive
same,outcome,[12],inactive
same,outcome,[8],inactive
same,outcome,[3],inactive
same,outcome,[4],inactive
same,outcome,[5],inactive
Cc1cccc([N+](=O)[O-])c1C,outcome,[12],inactive
same,outcome,[3],inactive
same,outcome,[4],inactive
same,outcome,[5],inactive
Cc1cccc(Nc2cc(Cl)nc(SCC(=O)O)n2)c1C,AC50,[10],6.49 µM (active)
same,outcome,[2],inactive
same,outcome,[3],inactive
same,outcome,[4],inactive
same,outcome,[13],inactive
CCCCC(CC)COC(=O)CC(C(=O)OCC(CC)CCCC)S(=O)(=O)O (stereo not drawn),AC50,[11],9.22 µM (active)
same,outcome,[14],inactive
same,AC50,NCBI gene 100848466,10.9 µM (active)
same,outcome,[2],inactive
same,outcome,[3],inactive
Nc1ccc2c(c1)C(=O)c1ccccc1C2=O,outcome,[10],inactive
same,outcome,[3],inactive
CCCCCCC(=O)OCC,outcome,[1],inactive
same,outcome,[2],inactive
same,outcome,[3],inactive
same,outcome,[4],inactive
same,outcome,[5],inactive
Cc1oc(-c2ccccc2)nc1CCOc1cccc2c1ccn2CCC(=O)O,AC50,[11],46.5 µM (active)
same,outcome,[3],inactive
same,outcome,[4],inactive
same,outcome,[5],inactive
CCCCN(CCCC)CCCC,outcome,[15],inactive
same,outcome,[3],inactive
same,outcome,[4],inactive
same,outcome,[5],inactive
CCCCCCCCCCC,outcome,[16],inactive
same,outcome,[8],inactive
same,outcome,[3],inactive
same,outcome,[4],inactive
same,outcome,[5],inactive
CCOc1ccc2c(c1)C(C)=CC(C)(C)N2,outcome,[12],inactive
same,AC50,NCBI gene 100848466,25 µM (active)
same,outcome,[3],inactive
same,outcome,[4],inactive
same,outcome,[13],inactive
COc1ccc(S(=O)(=O)N2C(=O)[C@@](c3ccccc3OC)(N3C[C@H](O)C[C@H]3C(=O)N(C)C)c3cc(Cl)ccc32)c(OC)c1,AC50,[17],10.4 µM (active)
same,AC50,[6],3.53 µM (active)
same,outcome,[2],inactive
same,outcome,[3],inactive
same,outcome,[4],inactive
same,AC50,[13],27.2 µM (active)
NC(=O)Cn1c(=O)cc(CCN2CCN(c3nccc4sccc34)CC2)c2ccc(F)cc21,AC50,[10],1.77 µM (active)
same,AC50,[11],1.6 µM (active)
same,AC50,[7],1.82 µM (active)
same,outcome,[3],inactive
same,outcome,[4],inactive
NS(=O)(=O)c1cc2c(cc1Cl)NCNS2(=O)=O,outcome,[11],inactive
same,outcome,[3],inactive
same,outcome,[4],inactive
same,outcome,[5],inactive
CC(C)(C)c1cc(O)c(C(C)(C)C)cc1O,outcome,[12],inactive
same,outcome,[3],inactive
same,outcome,[4],inactive
same,outcome,[5],inactive
same,outcome,[13],inactive
C=CCOC(=O)c1ccccc1C(=O)OCC=C,AC50,[10],25 µM (active)
same,outcome,[11],inactive
same,outcome,[3],inactive
same,AC50,[4],63.1 µM (active)
Oc1ccc2c(c1)OC[C@@H](N1CCC(O)(c3ccc(F)cc3)CC1)[C@H]2O,outcome,[6],inactive
same,outcome,[3],inactive
same,outcome,[4],inactive
same,outcome,[5],inactive
O=C(N[C@@H](Cc1ccccc1)[C@@H](O)C(=O)N1C[C@@H](O)[C@@H](O)C1)c1cc2cc(Cl)ccc2[nH]1,outcome,[6],inactive
same,outcome,[3],inactive
same,outcome,[4],inactive
same,outcome,[5],inactive
Nc1ccccc1N,outcome,[10],inactive
same,outcome,[2],inactive
same,outcome,[3],inactive
same,outcome,[4],inactive
Nc1nc(N)c2nc(CNc3ccc(C(=O)N[C@@H](CCC(=O)O)C(=O)O)cc3)cnc2n1,outcome,[1],inactive
same,outcome,[3],inactive
same,outcome,[4],inactive
same,outcome,[5],inactive
COc1cc(C=O)ccc1O,outcome,[12],inactive
same,outcome,[2],inactive
same,outcome,[3],inactive
same,outcome,[18],inactive
same,outcome,[4],inactive
same,outcome,[5],inactive
same,outcome,[13],inactive
CC(=O)OCCOCCOCCOC(C)=O,outcome,[12],inactive
same,outcome,[3],inactive
same,outcome,[4],inactive
same,outcome,[5],inactive
